An excerpt weighted towards active compounds, which were near 2.5% of everything screened.
p53ts 32C tox = kills p53ts cells at the permissive temperature. H1299-p53A138V at 32C, ATP luminescence viability, 24 h. Potency, µM (doses to about 46.1 µM), usual class: cytotoxic. 130,000 compounds, 0.93% hits. AID 924; note: nearly all actives have a fitted effect of over 55% in size
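Viability by ATPlite luminescence after 24 h compound treatment (up to 46 uM) at the permissive 32C. Cells are H1299 carrying p53 A138V. Scale runs from DMSO basal to 100 uM tamoxifen as full kill; AC50 from Hill fits.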
FLuc inh = firefly luciferase inhibition; P08659; purified firefly luciferase, luminescence, 8 min; Potency, µM (doses to about 57.1 µM), hits mostly inhibitors; 72,000 compounds, 2.2% hits; note: nearly all actives have a fitted effect of over 40% in size
Target sequence (P08659 whole entry, looked up): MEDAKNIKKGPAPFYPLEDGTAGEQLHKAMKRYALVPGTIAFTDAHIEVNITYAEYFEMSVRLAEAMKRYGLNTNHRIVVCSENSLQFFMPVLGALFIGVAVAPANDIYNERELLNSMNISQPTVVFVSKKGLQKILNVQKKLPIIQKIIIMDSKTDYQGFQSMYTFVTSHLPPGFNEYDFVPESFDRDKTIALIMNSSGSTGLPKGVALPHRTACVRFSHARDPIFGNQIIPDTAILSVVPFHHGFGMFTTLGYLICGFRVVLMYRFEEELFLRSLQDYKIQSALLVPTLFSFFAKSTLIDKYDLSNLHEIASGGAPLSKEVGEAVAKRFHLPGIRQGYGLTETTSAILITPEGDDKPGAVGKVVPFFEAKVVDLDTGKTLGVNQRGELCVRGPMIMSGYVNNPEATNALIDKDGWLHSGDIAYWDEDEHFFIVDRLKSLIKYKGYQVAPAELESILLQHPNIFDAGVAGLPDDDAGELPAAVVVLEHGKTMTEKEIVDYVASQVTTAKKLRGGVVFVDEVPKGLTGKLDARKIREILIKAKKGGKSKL
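Substrate buffer containing 10 uM ATP (pH 7.2 imidazole, Mg2+, KCl, detergent, BSA) is dispensed, compound pinned in, then luciferase/luciferin detector mix added. After 8 min at ambient temperature, light output is measured.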
p53ts 39C kill = p53ts cell cytotoxicity, nonpermissive temperature. H1299-p53A138V viability at 39C, ATP luminescence, 24 h. Potency, µM (series often up to 46.1 µM), usual class: cytotoxic. 130,000 compounds, 1.5% hits. AID 902; note: nearly all actives have a fitted effect of over 55% in size
A number is an active result; 0 = inactive; ? = inconclusive; - = no result given; ! = not active in a repeat; [ ] = remark or other dose. Calls come from the whole dose curve; as a rule, active = well fitted curve in the direction sought with a large enough effect; inconclusive = small, poorly fitted or top-dose-only effect, or another doubt; inactive = no such curve, though single readings can be large; an effect the other way counts as inactive or inconclusive.

SMILES	p53ts 32C tox	FLuc inh	p53ts 39C kill
COc1ccccc1N1CCN(C(=O)C2CCN(S(=O)(=O)c3cccs3)CC2)CC1	0	-	0
CCc1ccc(NC(=O)CSc2nnc3[nH]c(=O)cc(-c4ccccc4)n23)cc1	0	-	6.3µM
Cc1cc(C(=O)CSc2nc3ccc(Cl)cc3[nH]2)c(C)n1C	0	0	0
CN(Cc1ccco1)c1ncncc1-c1ccccc1C(F)(F)F	0	0[2.29 µM]	0
CCN(CC)CCOC(=O)c1ccc(NC(=O)c2nn(-c3ccc(C)cc3)c(=O)c3c2c2ccccc2n3C)cc1	4µM	-	4µM
CCOC(=O)Cn1c(=O)oc2cc(S(=O)(=O)N3CCN(c4ccc(Cl)cc4)CC3)ccc21	0	-	0
c1ccc2oc(SCc3nc4ccccc4s3)nc2c1	0	16µM	0
O=C(CSc1nc2c(oc3ccccc32)c(=O)[nH]1)Nc1cccc(Cl)c1	10µM	-	7.9µM
CN(C)c1ccc(/C=c2\sc3n(c2=O)CCCN=3)cc1	12.6µM	2.51µM	12.6µM
O=C(c1cccs1)N1CCC(c2ccccc2)C1 (stereo not drawn)	0	13µM	0
Cc1ccc2nc(NCc3ccccc3)[nH]c2c1	-	10µM	-
COc1cccc(C2NC(C(=O)O)CCC2C)c1 (stereo not drawn)	0[9.22 µM]	-	0[9.22 µM]
COc1ccc(NC(=O)Nc2cc(C)ccn2)cc1	7.9µM	1.6µM	6.3µM
COc1ccccc1-n1cc(C(=O)NCC(=O)N2CCN(c3ccccc3)CC2)c2ccccc2c1=O	12.6µM	2µM	12.6µM
COc1ccc(O)c(C(=O)CC(=O)c2ccccc2)c1	10µM	20µM	12.6µM
CCC(Sc1nc2nccnc2c(=O)n1Cc1ccccc1Cl)C(=O)NC1CCCCC1 (stereo not drawn)	0	-	0
CCn1cc(C(=O)O)c(=O)c2ccc(Cc3ccccc3)nc21	-	0	-
COCCn1c(=O)c(C)nc2cnc(N3CCN(C)CC3)nc21	0	0[11.4 µM]	0
Cc1ccc(-n2sc3ccccc3c2=O)cc1S(=O)(=O)N1CCCCC1	0	16µM	0
CC(=O)c1ccc(NC(=O)c2nc3ccccc3nc2N2CCCCC2)cc1	0	-	0
CC(=O)Nc1ccc(-c2cc3ccccc3o2)cc1	-	3.98µM	-
CCCCCCn1c(CN2CCC(C)CC2)nc2c1c(=O)n(C)c(=O)n2C	0	0	0
Nc1nnc(-c2cccnc2)s1	0	0	0
O=C1c2oc3ccc(Cl)cc3c(=O)c2C(c2cccnc2)N1Cc1ccco1 (stereo not drawn)	?	12.6µM	?
O=C(O)c1cc2c(cc1S(=O)(=O)O)[C@H]1[C@@H]([C@H]3[C@H]2[C@@]2(Cl)C(Cl)=C(Cl)[C@]3(Cl)C2(Cl)Cl)[C@]2(Cl)C(Cl)=C(Cl)[C@@]1(Cl)C2(Cl)Cl	0[9.22 µM]	0[11.4 µM]	0[9.22 µM]
SMILES	p53ts 32C tox	FLuc inh	p53ts 39C kill
COc1cccc(Cn2c(=O)c(-c3ccc(Cl)cc3)nc3cnc(OC)nc32)c1	0	0[11.4 µM]	0
COc1ccccc1N1CCN(C(=O)CSc2ncccc2-c2nc3ccccc3[nH]2)CC1	0	?	0
N#Cc1c(N)nc(-c2ccccc2)nc1-c1ccccc1	0	0	0
CCOC(=O)c1sc2ncn(CC(=O)Nc3ccc(C)cc3Br)c(=O)c2c1C	0	-	0
CC(C)Cc1cc(C(=O)Nc2sc3c(c2C#N)CCCC3)no1	0	0	0
c1nc(NCCc2cnc[nH]2)c2[nH]cnc2n1	0[9.22 µM]	0[11.4 µM]	0[9.22 µM]
CSc1ccc(CNc2ncc(-c3ccccc3)n2C)cc1	0	-	0
CCC/C=C/C1C(=O)C2OC2C2(OCC(CC)(CC)CO2)C1CO (stereo not drawn)	0[9.22 µM]	-	0[9.22 µM]
O=C(N/N=C/c1ccc(O)cc1)c1csc2c1CCCC2	0	-	0
O=C(COc1ccccc1)Nc1ccc(-c2nnc(-c3ccco3)o2)cc1	-	0	-
Cc1sc(NC(=O)c2cc(-c3ccccc3)nc3ccccc23)c(C(N)=O)c1C	-	-	0
Cc1cccc(C(=O)Nc2nc3nc(-c4ccccc4)cc(=O)n3[nH]2)c1	0	-	0
CC1CCN(Cc2nc3c(c(=O)n(C)c(=O)n3C)n2Cc2c(F)cccc2Cl)CC1	0	0	0
Clc1ccc(OCc2nc(-c3ccncc3)no2)c(Cl)c1	?	15.8µM	?
CCN1CCCC1Cn1c(-c2ccccc2)nc2c(N3CCOCC3)nc(C)nc21 (stereo not drawn)	0	-	0
COCCN1CCn2c(nc3cc(NC(=O)c4ccc(OC)cc4)ccc32)C1	0	0	0
CCN(CCCNC(=O)c1cc2c(=O)n(C)c3ccccc3c2s1)c1ccccc1	0	-	?
COC(=O)c1cc(NC(=O)Cn2nc(C)n3cccc3c2=O)cc(C(=O)OC)c1	0	-	0
O=c1[nH]c(SCc2c(F)cccc2Cl)nc2c1CCCC2	0	-	?
N#Cc1cccc(-c2ccc3ncnc(NCc4ccccc4)c3c2)c1	?	0[2.29 µM]	0

Assay outcomes as filed in PubChem BioAssay.
